Data reported in the supplement of paper PMC11732987, “Enantioselective OTUD7B fragment discovery through chemoproteomics screening and high-throughput optimisation” (Communications Chemistry, 2025).

How the values were obtained:
Assay in all cases: log2 ratio of Biotin-Ahx-Ub-VS probe labelling (fragment/DMSO); higher = less target engagement (more negative = stronger competition), active = hit call of the paper (q ≤ 0.05, log2 ratio ≤ -1)
Conditions in all cases: compound concentration: 200 uM; treatment time: 3 h
USP19 = molecular target: T1, USP19 (UniProt O94966)
T1 sequence (whole entry): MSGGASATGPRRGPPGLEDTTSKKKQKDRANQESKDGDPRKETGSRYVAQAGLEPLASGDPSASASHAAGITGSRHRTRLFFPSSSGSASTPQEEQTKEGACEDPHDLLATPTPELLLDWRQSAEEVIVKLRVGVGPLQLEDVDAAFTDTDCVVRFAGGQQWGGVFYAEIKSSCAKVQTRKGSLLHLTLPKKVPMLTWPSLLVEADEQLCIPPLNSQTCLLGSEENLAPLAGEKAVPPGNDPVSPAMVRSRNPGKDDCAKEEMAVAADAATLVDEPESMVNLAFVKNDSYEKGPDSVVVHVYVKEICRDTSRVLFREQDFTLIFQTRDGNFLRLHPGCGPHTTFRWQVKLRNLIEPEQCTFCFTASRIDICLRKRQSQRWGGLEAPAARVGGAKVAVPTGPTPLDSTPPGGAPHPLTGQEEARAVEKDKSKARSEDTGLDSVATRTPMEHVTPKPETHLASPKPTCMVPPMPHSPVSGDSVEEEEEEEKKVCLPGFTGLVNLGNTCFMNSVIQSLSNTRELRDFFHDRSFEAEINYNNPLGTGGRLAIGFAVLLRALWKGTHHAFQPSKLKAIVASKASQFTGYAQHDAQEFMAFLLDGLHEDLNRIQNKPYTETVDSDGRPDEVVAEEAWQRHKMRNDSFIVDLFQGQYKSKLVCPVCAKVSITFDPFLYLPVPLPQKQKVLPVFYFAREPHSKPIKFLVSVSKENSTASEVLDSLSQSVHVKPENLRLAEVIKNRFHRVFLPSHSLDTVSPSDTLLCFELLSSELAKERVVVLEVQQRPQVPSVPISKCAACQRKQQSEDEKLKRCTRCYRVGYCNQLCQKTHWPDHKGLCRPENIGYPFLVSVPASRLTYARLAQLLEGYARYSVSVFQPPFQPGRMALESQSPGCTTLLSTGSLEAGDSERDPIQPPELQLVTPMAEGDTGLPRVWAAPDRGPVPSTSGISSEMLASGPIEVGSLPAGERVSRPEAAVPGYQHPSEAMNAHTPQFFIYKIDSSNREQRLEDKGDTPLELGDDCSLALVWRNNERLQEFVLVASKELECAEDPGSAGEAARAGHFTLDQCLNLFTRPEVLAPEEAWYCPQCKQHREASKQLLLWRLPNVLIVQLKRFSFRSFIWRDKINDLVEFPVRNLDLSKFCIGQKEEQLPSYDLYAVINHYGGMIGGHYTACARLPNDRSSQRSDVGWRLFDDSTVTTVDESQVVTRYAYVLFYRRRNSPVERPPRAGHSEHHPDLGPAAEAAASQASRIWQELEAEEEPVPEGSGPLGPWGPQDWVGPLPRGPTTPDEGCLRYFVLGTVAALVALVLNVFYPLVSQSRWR
In short: (§1)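 The table lists average log2 ratios of fragment over vehicle, from an unpaired t-test on global-median-normalised Spectronaut label-free quantities. Proteins with ≥2 unique peptides were used. Samples were HEK293T lysate (495 µg) treated in triplicate with fragment at 200 µM or vehicle for 3 h, then with Biotin-Ahx-Ub-VS (0.5 µM final) for 1 h, with labelled DUBs NeutrAvidin-enriched and run by diaPASEF LC-MS/MS.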

USP22 = molecular target: T2, USP22 (UniProt Q9UPT9)
T2 sequence (whole entry): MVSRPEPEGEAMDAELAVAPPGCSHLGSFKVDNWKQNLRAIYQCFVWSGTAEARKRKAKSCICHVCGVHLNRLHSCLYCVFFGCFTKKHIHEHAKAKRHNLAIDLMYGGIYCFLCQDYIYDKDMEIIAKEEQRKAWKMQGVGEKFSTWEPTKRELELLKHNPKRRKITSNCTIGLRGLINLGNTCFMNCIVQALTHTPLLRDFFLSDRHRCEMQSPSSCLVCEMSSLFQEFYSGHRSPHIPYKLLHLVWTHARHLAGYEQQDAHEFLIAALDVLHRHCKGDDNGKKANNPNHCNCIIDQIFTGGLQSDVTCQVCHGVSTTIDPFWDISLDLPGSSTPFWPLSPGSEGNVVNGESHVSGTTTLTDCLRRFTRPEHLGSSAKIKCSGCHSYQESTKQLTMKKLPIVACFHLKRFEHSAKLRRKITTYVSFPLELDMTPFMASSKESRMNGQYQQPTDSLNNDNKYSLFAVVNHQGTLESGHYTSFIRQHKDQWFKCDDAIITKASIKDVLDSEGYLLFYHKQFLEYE
In short: as §1

USP24 = USP24 (UniProt Q9UPU5)
Chain of USP24 (Q9UPU5 whole entry): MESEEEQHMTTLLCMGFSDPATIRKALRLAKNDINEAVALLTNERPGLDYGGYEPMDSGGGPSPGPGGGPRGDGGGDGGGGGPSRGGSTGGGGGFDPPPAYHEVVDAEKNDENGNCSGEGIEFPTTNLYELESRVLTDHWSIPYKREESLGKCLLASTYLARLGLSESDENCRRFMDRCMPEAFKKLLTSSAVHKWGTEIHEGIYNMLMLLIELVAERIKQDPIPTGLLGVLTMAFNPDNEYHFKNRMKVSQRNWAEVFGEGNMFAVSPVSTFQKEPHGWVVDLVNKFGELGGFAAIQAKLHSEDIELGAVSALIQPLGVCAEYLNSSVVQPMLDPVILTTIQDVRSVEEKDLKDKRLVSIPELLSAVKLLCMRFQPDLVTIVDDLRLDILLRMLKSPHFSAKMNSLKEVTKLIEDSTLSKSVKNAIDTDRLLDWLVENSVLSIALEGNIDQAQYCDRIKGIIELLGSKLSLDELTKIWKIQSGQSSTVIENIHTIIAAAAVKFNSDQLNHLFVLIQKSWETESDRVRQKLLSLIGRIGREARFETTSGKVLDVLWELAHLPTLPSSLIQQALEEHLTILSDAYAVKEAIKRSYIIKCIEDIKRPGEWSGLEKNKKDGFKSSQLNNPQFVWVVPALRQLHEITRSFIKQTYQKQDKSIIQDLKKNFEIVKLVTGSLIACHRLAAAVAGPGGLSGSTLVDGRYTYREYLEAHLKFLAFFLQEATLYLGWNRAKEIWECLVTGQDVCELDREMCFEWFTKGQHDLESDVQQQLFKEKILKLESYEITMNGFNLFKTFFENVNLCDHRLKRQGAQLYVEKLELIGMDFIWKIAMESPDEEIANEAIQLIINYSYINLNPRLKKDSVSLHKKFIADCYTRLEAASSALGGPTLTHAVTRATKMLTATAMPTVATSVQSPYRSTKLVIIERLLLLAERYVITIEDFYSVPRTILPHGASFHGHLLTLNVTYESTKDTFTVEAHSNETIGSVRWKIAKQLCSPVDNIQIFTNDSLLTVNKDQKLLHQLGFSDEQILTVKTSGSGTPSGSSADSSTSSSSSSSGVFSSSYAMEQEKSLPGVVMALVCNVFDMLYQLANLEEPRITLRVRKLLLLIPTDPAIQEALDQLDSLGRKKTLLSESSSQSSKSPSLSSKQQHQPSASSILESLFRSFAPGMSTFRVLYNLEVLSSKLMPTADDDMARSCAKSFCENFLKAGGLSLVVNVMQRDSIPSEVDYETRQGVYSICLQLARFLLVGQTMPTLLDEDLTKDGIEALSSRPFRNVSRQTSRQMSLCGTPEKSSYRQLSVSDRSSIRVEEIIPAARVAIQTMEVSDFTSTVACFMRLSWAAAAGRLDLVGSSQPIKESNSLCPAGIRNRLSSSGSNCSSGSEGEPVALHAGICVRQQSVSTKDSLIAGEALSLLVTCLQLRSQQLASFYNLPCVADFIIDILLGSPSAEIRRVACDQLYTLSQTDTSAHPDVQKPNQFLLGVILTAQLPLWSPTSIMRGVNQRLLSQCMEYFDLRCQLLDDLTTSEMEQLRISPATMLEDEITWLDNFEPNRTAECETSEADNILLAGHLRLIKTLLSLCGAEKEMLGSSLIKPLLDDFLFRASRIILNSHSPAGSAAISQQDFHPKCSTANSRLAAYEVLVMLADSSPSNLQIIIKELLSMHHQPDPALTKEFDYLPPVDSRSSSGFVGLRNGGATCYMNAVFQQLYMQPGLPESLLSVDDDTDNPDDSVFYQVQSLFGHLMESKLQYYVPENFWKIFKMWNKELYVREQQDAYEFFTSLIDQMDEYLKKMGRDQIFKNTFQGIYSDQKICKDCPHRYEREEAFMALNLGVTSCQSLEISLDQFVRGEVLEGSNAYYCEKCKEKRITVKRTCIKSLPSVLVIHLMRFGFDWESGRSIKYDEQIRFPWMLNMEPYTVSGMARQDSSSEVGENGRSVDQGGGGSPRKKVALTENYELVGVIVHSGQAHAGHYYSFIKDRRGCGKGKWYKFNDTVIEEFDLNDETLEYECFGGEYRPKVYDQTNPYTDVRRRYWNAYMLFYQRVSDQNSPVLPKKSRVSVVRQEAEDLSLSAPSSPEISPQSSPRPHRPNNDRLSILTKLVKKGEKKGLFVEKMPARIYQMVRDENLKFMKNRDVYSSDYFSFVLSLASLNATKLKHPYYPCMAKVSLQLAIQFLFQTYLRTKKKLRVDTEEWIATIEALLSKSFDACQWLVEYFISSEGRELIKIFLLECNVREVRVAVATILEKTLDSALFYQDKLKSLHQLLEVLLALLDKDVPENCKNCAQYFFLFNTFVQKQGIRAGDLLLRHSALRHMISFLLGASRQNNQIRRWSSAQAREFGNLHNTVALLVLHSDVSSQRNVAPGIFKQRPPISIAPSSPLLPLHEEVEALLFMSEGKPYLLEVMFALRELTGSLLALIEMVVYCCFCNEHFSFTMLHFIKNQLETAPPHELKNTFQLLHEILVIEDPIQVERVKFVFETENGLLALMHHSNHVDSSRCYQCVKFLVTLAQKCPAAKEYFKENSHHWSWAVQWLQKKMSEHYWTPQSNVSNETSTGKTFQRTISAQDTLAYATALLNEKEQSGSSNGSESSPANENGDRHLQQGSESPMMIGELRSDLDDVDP
In short: as §1

USP25 = molecular target: T3, USP25 (UniProt Q9UHP3)
T3 sequence (whole entry): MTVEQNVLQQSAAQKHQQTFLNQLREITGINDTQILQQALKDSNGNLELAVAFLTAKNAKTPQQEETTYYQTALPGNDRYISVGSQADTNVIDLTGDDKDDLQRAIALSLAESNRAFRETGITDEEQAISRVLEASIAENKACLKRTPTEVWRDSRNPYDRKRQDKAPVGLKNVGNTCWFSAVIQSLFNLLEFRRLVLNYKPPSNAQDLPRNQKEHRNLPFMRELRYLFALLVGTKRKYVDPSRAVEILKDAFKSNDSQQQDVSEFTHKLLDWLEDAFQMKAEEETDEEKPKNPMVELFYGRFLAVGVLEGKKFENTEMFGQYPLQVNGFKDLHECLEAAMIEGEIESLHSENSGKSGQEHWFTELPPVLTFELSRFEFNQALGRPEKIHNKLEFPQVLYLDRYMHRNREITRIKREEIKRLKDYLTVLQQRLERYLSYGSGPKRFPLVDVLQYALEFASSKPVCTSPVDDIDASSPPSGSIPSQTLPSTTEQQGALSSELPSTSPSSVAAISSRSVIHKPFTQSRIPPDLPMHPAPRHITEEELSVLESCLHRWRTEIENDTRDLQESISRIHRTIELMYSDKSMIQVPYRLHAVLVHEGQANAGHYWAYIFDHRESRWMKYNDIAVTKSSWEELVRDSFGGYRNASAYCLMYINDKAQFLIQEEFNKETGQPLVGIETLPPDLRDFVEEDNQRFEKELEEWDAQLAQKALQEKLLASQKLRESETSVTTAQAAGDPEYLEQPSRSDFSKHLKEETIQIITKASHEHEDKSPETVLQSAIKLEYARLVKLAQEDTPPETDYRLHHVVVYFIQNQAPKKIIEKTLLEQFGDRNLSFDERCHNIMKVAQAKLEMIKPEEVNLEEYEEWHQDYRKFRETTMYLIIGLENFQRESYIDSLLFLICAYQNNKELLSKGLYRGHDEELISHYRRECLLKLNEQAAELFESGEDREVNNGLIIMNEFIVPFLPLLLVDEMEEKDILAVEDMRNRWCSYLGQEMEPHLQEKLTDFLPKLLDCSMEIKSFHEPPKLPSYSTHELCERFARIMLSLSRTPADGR
In short: as §1

USP28 = molecular target: T4, USP28 (UniProt Q96RU2)
T4 sequence (whole entry): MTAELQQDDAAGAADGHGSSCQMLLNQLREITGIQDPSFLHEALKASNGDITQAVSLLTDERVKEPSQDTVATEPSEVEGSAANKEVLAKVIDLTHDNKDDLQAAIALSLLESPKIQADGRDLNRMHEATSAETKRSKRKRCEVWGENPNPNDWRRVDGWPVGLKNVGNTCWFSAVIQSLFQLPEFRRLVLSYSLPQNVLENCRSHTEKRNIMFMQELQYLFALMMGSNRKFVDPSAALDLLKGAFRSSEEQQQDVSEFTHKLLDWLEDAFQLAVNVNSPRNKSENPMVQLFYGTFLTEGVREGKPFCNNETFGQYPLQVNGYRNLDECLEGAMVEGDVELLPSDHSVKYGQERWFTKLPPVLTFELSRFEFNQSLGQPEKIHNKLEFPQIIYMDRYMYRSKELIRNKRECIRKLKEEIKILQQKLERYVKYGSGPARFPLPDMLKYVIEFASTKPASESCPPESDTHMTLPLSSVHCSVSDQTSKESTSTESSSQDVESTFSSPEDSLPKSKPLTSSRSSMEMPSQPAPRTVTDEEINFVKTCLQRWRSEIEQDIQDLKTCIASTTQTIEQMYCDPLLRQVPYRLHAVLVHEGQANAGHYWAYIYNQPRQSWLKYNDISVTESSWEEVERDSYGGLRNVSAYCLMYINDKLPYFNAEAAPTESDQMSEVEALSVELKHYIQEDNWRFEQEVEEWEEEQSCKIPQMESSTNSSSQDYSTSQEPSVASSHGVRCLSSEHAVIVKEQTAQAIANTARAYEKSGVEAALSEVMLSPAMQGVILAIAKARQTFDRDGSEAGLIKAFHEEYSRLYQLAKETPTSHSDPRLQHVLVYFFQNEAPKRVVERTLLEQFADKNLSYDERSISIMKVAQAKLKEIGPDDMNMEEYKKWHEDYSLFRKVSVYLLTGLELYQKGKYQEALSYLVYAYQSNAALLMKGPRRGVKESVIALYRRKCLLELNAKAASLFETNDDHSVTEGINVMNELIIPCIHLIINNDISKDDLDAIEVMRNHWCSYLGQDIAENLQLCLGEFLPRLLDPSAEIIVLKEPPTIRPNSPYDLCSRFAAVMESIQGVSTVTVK
In short: as §1

Measured: log2 ratio of Biotin-Ahx-Ub-VS probe labelling

Cc1ccc(C(=O)NCCNC(=O)CCl)cc1
inactive: USP19 -0.26 | USP22 -0.00216 | USP24 -0.352 | USP25 -0.498 | USP28 -0.493
